Assay results published in PubChem BioAssay (NCI).
About 83,000 compounds went through this panel and 20% of them were active in at least one assay; those are over-represented in the sample as a whole.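 Testing used 96-well plates and a 48-hour single-concentration exposure. Example: -40 means 40% of the starting cells died.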

How the values were obtained:
Assay in all cases: NCI-60 one-dose screen, 48 h (100 = growth as untreated, 0 = no growth, -100 = all killed)
Conditions in all cases: 10 µM unless noted; active = growth percent below 10; inactive = the rest
SK-MEL-2 melanoma = tested on: SK-MEL-2 melanoma
EKVX NSCLC = tested on: EKVX NSCLC
SN12C renal = tested on: SN12C renal
UO-31 renal = tested on: UO-31 renal
TK-10 renal = tested on: TK-10 renal
ACHN renal = tested on: ACHN renal
CAKI-1 renal = tested on: CAKI-1 renal
A498 renal = tested on: A498 renal
CCRF-CEM leukemia = tested on: CCRF-CEM leukemia
MOLT-4 leukemia = tested on: MOLT-4 leukemia
SR leukemia = tested on: SR leukemia
RPMI-8226 leukemia = tested on: RPMI-8226 leukemia
OVCAR-8 ovarian = tested on: OVCAR-8 ovarian
OVCAR-5 ovarian = tested on: OVCAR-5 ovarian
SK-OV-3 ovarian = tested on: SK-OV-3 ovarian
IGROV1 ovarian = tested on: IGROV1 ovarian
OVCAR-3 ovarian = tested on: OVCAR-3 ovarian
HS 578T breast = tested on: HS 578T breast
NCI/ADR-RES ovarian = tested on: NCI/ADR-RES ovarian

Measured: growth

COc1ccc(N(c2nc(-c3ccc([N+](=O)[O-])cc3)cs2)C(C)C)cc1
inactive: SK-MEL-2 melanoma 92.1% | EKVX NSCLC 65.8% | SN12C renal 91.4% | UO-31 renal 69.3% | TK-10 renal 88.9% | ACHN renal 89% | CAKI-1 renal 62.6% | A498 renal 59.5% | CCRF-CEM leukemia 62.5% | MOLT-4 leukemia 68.5% | SR leukemia 66.5% | RPMI-8226 leukemia 52.7% | OVCAR-8 ovarian 89.6% | OVCAR-5 ovarian 109% | SK-OV-3 ovarian 81.7% | IGROV1 ovarian 80.4% | OVCAR-3 ovarian 81.1% | HS 578T breast 85% | NCI/ADR-RES ovarian 86.2%

Cc1cnc(N)nc1OCCNC(=O)c1cccc(-c2ccc(S(=O)(=O)Nc3ccc4c(c3)N(C(=O)C3CC3)CCC4)cc2)c1
inactive: SK-MEL-2 melanoma 74.4% | EKVX NSCLC 98.9% | SN12C renal 79.7% | UO-31 renal 77.1% | TK-10 renal 93.1% | ACHN renal 84.9% | CAKI-1 renal 77.4% | A498 renal 40.2% | CCRF-CEM leukemia 64.1% | MOLT-4 leukemia 37.7% | SR leukemia 104% | RPMI-8226 leukemia 42.7% | OVCAR-8 ovarian 67.4% | OVCAR-5 ovarian 105% | SK-OV-3 ovarian 98.8% | IGROV1 ovarian 74% | OVCAR-3 ovarian 79.5% | HS 578T breast 75.3% | NCI/ADR-RES ovarian 102%

N#Cc1ccc(-c2ccc(COc3ccc(CC4SC(=O)NC4=O)cc3)cc2)cc1 (configuration not stated)
inactive: SK-MEL-2 melanoma 56.9% | EKVX NSCLC 48% | SN12C renal 74.4% | UO-31 renal 48.1% | TK-10 renal 85.9% | ACHN renal 52.4% | CAKI-1 renal 48.1% | A498 renal 99.7% | CCRF-CEM leukemia 61.5% | MOLT-4 leukemia 37.8% | SR leukemia 45.1% | RPMI-8226 leukemia 48.5% | OVCAR-8 ovarian 58.3% | OVCAR-5 ovarian 96.2% | SK-OV-3 ovarian 69.9% | IGROV1 ovarian 68.4% | OVCAR-3 ovarian 64.7% | HS 578T breast 72.5% | NCI/ADR-RES ovarian 37.8%
